Measurements published in the supplement of paper PMC11732987, “Enantioselective OTUD7B fragment discovery through chemoproteomics screening and high-throughput optimisation” (Communications Chemistry, 2025).

Key:
Assay in all cases: log2 ratio of Biotin-Ahx-Ub-VS probe labelling (fragment/DMSO); higher = less target engagement (more negative = stronger competition), active = hit call of the paper (q ≤ 0.05, log2 ratio ≤ -1)
Settings in all cases: compound concentration: 200 uM; treatment time: 3 h
OTUD6B = biological target: T1, OTUD6B (UniProt Q8N6M0)
T1 sequence (whole entry): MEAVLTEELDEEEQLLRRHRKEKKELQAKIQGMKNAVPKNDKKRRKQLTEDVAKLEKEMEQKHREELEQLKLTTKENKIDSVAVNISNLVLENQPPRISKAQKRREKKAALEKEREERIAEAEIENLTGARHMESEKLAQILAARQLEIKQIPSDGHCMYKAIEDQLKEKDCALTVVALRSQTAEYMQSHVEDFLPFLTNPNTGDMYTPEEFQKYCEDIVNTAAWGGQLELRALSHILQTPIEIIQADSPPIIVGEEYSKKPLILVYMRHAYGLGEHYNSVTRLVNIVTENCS
Method in brief: (§1)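 Global-median-normalised Spectronaut label-free quantities were compared by unpaired t-test, and values are average log2 ratios of fragment over vehicle. Only proteins with ≥2 unique peptides were used. HEK293T lysate (495 µg per sample) was treated in triplicate with fragment at 200 µM or vehicle for 3 h and then with Biotin-Ahx-Ub-VS at 0.5 µM final for 1 h. Labelled DUBs were then NeutrAvidin-enriched, digested with LysC and trypsin, and run by diaPASEF LC-MS/MS.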

OTUD7B = biological target: T2, OTUD7B (UniProt Q6GQQ9)
T2 sequence (whole entry): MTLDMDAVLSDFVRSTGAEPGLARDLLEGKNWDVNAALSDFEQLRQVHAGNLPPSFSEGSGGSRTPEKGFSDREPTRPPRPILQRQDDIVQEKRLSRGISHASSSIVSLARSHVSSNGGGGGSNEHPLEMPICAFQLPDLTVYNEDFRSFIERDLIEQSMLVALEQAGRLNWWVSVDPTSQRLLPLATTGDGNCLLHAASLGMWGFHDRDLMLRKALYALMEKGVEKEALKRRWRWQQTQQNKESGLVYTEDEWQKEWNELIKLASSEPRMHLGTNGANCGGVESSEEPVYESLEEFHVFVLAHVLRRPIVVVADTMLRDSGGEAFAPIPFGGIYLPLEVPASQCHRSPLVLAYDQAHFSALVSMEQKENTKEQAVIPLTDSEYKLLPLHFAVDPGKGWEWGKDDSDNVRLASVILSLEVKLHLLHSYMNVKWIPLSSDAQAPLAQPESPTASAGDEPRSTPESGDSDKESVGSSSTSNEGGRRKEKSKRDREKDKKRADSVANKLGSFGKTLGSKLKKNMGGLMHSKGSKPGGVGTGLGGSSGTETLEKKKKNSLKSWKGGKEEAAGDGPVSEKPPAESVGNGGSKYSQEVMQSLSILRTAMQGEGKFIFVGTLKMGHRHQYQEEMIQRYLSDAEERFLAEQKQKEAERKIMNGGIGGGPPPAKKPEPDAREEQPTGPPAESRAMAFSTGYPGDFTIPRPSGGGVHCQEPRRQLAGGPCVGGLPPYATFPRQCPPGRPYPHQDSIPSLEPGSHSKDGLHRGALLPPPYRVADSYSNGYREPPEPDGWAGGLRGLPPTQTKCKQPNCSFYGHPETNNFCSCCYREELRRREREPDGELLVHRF
Method in brief: as §1

PRPF8 = PRPF8 (UniProt Q6P2Q9)
Method in brief: as §1

PSMD7 = biological target: T3, PSMD7 (UniProt P51665)
T3 sequence (whole entry): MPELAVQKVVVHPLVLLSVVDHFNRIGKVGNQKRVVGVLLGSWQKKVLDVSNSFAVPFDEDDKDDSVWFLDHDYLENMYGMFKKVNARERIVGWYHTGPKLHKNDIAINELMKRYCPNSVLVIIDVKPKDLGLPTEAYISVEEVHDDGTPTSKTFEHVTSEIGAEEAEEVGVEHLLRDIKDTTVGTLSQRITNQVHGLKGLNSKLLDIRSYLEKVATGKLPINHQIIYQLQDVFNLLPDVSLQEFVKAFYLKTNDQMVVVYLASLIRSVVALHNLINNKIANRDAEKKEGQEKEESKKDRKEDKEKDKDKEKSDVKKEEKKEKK
Method in brief: as §1

UCHL1 = UCHL1 (UniProt P09936)
Method in brief: as §1

UCHL3 = biological target: T4, UCHL3 (UniProt P15374)
T4 sequence (whole entry): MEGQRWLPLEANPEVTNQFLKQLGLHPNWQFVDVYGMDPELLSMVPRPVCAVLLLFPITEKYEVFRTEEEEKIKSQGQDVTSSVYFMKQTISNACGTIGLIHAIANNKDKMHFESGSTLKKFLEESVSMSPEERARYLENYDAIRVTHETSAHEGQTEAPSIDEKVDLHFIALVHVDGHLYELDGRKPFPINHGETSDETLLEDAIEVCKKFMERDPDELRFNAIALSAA
Method in brief: as §1

UCHL5 = biological target: T5, UCHL5 (UniProt Q9Y5K5)
T5 sequence (whole entry): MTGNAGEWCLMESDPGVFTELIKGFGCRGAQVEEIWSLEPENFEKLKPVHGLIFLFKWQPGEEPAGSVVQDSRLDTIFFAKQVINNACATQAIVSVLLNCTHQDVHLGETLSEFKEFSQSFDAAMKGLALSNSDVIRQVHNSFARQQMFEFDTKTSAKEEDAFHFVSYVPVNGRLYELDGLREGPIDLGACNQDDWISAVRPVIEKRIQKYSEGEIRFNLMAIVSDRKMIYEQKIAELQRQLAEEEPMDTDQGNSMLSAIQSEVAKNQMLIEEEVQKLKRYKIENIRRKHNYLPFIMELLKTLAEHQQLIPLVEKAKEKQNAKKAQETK
Method in brief: as §1

USP10 = USP10 (UniProt Q14694)
Method in brief: as §1

USP15 = biological target: T6, USP15 (UniProt Q9Y4E8)
T6 sequence (whole entry): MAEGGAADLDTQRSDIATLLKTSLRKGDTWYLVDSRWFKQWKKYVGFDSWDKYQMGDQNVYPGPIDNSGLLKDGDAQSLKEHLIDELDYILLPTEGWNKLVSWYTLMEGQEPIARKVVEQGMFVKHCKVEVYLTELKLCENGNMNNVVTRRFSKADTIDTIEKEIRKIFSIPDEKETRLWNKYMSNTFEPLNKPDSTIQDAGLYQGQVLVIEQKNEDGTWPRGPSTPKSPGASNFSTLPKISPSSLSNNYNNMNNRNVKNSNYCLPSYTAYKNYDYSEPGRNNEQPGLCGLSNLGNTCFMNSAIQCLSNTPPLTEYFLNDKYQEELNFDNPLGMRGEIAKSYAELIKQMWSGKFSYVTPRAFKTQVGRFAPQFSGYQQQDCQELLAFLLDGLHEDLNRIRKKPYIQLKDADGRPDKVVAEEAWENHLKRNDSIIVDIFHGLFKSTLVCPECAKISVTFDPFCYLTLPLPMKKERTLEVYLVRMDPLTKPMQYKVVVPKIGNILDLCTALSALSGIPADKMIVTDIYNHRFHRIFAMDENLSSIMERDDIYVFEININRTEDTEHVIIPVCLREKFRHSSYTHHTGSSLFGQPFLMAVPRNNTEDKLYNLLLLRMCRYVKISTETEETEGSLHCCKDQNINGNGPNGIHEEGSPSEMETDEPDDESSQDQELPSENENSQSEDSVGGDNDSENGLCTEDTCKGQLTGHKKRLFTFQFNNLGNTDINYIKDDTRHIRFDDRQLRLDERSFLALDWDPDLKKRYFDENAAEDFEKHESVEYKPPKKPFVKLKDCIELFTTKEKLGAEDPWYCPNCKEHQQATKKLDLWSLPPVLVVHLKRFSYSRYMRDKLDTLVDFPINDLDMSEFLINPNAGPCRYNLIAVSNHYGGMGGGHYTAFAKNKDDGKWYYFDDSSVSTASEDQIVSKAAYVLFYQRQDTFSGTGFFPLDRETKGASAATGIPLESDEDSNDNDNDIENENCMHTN
Method in brief: as §1

USP16 = USP16 (UniProt Q9Y5T5)
Method in brief: as §1

Measured: log2 ratio of Biotin-Ahx-Ub-VS probe labelling

Sequence of USP10 (Q14694 whole entry): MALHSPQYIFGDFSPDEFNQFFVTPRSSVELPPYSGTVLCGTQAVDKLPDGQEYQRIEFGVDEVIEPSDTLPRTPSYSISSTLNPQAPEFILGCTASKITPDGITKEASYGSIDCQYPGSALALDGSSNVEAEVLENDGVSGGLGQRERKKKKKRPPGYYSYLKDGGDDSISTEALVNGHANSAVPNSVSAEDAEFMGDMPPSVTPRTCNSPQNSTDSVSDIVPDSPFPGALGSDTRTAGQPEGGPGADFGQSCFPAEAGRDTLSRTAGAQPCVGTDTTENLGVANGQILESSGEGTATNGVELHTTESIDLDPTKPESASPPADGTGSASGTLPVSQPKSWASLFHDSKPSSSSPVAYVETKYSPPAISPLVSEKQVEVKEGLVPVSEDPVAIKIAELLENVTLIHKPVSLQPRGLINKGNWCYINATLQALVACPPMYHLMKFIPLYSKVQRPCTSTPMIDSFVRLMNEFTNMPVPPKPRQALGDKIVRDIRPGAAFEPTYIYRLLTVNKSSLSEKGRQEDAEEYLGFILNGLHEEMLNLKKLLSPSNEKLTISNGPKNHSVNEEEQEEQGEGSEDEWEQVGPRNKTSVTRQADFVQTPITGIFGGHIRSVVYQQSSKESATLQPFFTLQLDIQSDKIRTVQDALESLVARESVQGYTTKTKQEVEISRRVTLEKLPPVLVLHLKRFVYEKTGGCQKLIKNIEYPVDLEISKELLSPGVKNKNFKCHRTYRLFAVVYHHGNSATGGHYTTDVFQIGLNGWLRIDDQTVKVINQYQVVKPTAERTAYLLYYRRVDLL
Sequence of USP16 (Q9Y5T5 whole entry, looked up): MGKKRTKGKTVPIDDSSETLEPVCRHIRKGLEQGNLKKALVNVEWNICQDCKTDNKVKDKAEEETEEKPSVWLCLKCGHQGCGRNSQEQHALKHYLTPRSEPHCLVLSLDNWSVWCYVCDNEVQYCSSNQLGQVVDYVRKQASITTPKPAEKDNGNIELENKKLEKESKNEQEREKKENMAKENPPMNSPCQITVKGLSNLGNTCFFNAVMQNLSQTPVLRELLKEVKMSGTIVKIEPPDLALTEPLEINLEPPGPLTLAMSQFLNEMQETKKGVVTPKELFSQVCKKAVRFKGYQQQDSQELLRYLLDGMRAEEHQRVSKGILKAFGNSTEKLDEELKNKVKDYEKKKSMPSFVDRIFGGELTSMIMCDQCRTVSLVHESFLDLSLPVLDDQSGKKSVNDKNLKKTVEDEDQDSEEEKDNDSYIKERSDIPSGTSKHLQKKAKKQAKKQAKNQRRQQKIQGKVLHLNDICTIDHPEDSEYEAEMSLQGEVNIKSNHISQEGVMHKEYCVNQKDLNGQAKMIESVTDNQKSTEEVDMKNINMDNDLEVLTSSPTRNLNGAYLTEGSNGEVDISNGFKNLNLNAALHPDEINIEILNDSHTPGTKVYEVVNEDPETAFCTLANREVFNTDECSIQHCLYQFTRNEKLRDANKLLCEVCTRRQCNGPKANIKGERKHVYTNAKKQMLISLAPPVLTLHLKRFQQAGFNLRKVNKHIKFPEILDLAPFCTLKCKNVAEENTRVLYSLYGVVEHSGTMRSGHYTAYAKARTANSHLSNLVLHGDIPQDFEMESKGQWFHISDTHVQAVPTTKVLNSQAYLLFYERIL
Sequence of UCHL1 (P09936 whole entry, looked up): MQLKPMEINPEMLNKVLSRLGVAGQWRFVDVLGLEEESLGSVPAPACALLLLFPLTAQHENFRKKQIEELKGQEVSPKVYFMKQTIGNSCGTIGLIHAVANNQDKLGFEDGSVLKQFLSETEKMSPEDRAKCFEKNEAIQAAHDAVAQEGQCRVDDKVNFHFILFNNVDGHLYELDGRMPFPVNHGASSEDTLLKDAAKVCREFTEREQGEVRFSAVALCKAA

CN(CCC(O)c1ccc(Br)cc1)C(=O)CCl (stereo not given)
active: OTUD7B -1.37 | UCHL1 -1.61
inactive: OTUD6B -0.0417 | PRPF8 0.169 | PSMD7 -0.221 | UCHL3 -0.26 | UCHL5 -0.331 | USP10 -0.142 | USP15 -0.337 | USP16 0.00689
